Key:
Assay in all cases: DAPPL (digital affinity profiling via proximity ligation, sequencing); 10 mM Tris-HCl pH 7.5, 50 mM NaCl, 1 mM DTT, 4% glycerol, room temperature, 30 min; GST-TFs on glutathione beads, 16-mer random dsDNA library, 0.1% formaldehyde crosslink after washing; high values mean tight binding
Details in all cases: protein: recombinant; tags: N-terminal GST; dsDNA, one strand shown
[1] = target: T1, FLI1 (Homo sapiens, UniProt Q01543 1-452)
T1 sequence: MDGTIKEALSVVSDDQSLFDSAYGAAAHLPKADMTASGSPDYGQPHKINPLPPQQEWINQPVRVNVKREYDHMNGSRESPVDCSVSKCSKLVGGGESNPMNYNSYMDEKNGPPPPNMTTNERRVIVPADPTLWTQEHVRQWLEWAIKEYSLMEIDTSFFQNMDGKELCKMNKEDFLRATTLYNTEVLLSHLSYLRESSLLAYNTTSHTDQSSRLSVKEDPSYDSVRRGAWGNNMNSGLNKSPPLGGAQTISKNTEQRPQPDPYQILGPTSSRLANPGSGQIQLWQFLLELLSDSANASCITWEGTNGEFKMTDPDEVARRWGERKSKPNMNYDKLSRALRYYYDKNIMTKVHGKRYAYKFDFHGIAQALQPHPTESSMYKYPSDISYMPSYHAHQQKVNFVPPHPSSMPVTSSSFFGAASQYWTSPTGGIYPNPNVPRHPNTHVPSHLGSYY
How it was run: (§1)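 GST fusions of human transcription factors were expressed in yeast and captured with glutathione beads. Once given DNA barcodes and pooled alongside a tag-only sample, they were incubated for 30 min at room temperature with 200 nmole of a random double-stranded 16-mer DNA library in Tris/NaCl/DTT/glycerol buffer, then washed, crosslinked (0.1% formaldehyde), proximity-ligated, PCR-amplified and sequenced on an Illumina NextSeq500. The binding signal of each hexamer is its read frequency for a factor divided by its frequency for the tag-only sample.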

[2] = target: T2, ELK1 (Homo sapiens, UniProt P19419 1-428)
T2 sequence: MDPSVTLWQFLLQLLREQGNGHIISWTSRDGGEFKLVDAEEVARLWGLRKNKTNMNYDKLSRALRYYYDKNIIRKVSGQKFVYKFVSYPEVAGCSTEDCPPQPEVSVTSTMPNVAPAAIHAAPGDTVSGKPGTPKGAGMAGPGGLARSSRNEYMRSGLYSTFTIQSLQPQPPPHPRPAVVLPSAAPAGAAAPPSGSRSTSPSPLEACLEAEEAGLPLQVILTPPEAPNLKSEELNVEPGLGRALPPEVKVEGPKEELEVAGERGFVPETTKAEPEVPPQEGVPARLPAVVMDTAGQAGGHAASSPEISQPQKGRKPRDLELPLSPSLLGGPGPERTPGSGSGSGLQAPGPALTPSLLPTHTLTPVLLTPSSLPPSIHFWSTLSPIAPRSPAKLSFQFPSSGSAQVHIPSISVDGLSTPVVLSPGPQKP
How it was run: as §1

[3] = target: T3, GABPA (Homo sapiens, UniProt Q06546 1-454)
T3 sequence: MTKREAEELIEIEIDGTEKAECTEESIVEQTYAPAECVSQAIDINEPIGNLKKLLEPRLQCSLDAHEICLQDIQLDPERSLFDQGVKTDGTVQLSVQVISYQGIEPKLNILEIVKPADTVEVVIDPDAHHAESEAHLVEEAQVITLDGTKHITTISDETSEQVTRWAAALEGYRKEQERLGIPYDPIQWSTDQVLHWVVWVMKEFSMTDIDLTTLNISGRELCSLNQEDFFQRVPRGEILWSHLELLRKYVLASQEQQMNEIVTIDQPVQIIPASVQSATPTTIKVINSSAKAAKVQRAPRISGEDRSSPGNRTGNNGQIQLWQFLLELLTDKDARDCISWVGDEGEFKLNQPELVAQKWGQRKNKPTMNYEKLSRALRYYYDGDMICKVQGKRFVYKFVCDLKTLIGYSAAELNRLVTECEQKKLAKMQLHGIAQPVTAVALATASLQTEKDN
How it was run: as §1

[4] = target: T4, ERG (Homo sapiens, UniProt P11308 1-479)
T4 sequence: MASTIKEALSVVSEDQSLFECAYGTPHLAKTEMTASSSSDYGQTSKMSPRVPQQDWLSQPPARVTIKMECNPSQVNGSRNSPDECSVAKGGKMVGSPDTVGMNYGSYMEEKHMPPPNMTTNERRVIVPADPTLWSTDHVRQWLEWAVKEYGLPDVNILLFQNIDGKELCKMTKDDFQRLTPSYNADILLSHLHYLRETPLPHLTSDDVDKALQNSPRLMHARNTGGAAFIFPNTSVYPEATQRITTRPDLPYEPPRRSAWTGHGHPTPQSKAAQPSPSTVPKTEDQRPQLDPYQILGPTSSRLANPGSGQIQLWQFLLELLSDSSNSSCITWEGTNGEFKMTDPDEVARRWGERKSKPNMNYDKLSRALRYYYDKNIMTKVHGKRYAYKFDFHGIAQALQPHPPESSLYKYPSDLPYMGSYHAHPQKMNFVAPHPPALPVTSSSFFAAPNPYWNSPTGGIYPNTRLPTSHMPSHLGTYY
How it was run: as §1

[5] = target: ELF1 (Homo sapiens, UniProt P32519 1-619)
How it was run: as §1

[6] = target: T5, EHF (Homo sapiens, UniProt Q9NZC4 1-300)
T5 sequence: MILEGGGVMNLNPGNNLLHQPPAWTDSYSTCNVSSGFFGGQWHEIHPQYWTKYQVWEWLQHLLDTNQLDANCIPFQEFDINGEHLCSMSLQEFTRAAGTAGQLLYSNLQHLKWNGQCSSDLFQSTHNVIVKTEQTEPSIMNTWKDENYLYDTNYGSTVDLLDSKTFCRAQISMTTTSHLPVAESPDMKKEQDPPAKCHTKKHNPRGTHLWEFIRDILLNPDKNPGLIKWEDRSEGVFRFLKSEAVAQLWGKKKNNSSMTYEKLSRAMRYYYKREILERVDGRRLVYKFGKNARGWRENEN
How it was run: as §1

[7] = target: SPI1 (Homo sapiens, UniProt P17947 1-270)
How it was run: as §1

[8] = target: SPIB (Homo sapiens, UniProt Q01892 1-262)
How it was run: as §1

[9] = target: T6, ELK3 (Homo sapiens, UniProt P41970 1-407)
T6 sequence: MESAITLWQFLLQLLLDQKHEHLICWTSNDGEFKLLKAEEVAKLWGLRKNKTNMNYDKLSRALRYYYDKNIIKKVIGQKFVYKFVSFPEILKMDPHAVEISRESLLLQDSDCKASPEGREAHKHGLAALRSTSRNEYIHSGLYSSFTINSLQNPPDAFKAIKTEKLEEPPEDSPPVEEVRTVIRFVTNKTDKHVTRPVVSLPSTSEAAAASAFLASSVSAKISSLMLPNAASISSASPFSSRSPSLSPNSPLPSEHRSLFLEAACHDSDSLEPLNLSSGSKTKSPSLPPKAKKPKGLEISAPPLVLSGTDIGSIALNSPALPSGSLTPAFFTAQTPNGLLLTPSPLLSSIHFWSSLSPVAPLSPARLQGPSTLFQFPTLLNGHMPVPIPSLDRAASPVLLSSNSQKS
How it was run: as §1

Sequence of ELF1 (P32519 whole entry): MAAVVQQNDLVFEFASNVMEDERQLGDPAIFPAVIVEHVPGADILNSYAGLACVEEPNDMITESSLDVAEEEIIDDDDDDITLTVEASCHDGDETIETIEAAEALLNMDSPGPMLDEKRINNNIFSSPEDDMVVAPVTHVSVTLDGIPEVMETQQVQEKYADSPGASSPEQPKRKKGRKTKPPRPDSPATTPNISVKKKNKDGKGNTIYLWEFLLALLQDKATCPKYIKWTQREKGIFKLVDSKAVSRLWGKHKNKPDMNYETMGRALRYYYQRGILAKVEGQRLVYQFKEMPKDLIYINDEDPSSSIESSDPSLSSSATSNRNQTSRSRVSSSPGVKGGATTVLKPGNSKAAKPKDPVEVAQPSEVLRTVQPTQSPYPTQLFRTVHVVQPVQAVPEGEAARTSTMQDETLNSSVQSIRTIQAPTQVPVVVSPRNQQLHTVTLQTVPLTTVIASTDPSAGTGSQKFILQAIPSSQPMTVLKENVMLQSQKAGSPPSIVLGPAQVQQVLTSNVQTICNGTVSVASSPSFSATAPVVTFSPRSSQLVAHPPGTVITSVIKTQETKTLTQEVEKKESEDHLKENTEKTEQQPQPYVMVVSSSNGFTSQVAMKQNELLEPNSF
Sequence of SPIB (Q01892 whole entry): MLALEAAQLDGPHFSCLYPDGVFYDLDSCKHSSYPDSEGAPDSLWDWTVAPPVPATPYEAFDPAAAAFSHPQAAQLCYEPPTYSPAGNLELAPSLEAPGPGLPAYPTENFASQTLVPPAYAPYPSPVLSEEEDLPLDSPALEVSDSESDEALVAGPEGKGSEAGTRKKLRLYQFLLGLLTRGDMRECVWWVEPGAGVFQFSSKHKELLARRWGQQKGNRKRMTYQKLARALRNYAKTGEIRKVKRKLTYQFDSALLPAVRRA

Sequence | binding signal [1] | binding signal [2] | binding signal [3] | binding signal [4] | binding signal [5] | binding signal [6] | binding signal [7] | binding signal [8] | binding signal [9]
TGGTTT | 1.6 fold enrichment (6-mer frequency, TF over GST control) | 1.44 fold enrichment (6-mer frequency, TF over GST control) | 1.55 fold enrichment (6-mer frequency, TF over GST control) | 1.51 fold enrichment (6-mer frequency, TF over GST control) | 1.58 fold enrichment (6-mer frequency, TF over GST control) | 1.48 fold enrichment (6-mer frequency, TF over GST control) | 1.66 fold enrichment (6-mer frequency, TF over GST control) | 1.43 fold enrichment (6-mer frequency, TF over GST control) | 1.6 fold enrichment (6-mer frequency, TF over GST control)
GGCTCT | 1.15 fold enrichment (6-mer frequency, TF over GST control) | 1.23 fold enrichment (6-mer frequency, TF over GST control) | 1.23 fold enrichment (6-mer frequency, TF over GST control) | 1.26 fold enrichment (6-mer frequency, TF over GST control) | 1.29 fold enrichment (6-mer frequency, TF over GST control) | 1.27 fold enrichment (6-mer frequency, TF over GST control) | 1.18 fold enrichment (6-mer frequency, TF over GST control) | 1.26 fold enrichment (6-mer frequency, TF over GST control) | 1.42 fold enrichment (6-mer frequency, TF over GST control)
CTGCGC | 1.18 fold enrichment (6-mer frequency, TF over GST control) | 1.4 fold enrichment (6-mer frequency, TF over GST control) | 1.34 fold enrichment (6-mer frequency, TF over GST control) | 1.37 fold enrichment (6-mer frequency, TF over GST control) | 1.45 fold enrichment (6-mer frequency, TF over GST control) | 1.4 fold enrichment (6-mer frequency, TF over GST control) | 1.31 fold enrichment (6-mer frequency, TF over GST control) | 1.34 fold enrichment (6-mer frequency, TF over GST control) | 1.22 fold enrichment (6-mer frequency, TF over GST control)
TCCGCT | 2.39 fold enrichment (6-mer frequency, TF over GST control) | 2.38 fold enrichment (6-mer frequency, TF over GST control) | 2.06 fold enrichment (6-mer frequency, TF over GST control) | 2.31 fold enrichment (6-mer frequency, TF over GST control) | 2.11 fold enrichment (6-mer frequency, TF over GST control) | 2.33 fold enrichment (6-mer frequency, TF over GST control) | 3.26 fold enrichment (6-mer frequency, TF over GST control) | 2.37 fold enrichment (6-mer frequency, TF over GST control) | 2.43 fold enrichment (6-mer frequency, TF over GST control)
ACTAAT | 1.33 fold enrichment (6-mer frequency, TF over GST control) | 1.27 fold enrichment (6-mer frequency, TF over GST control) | 1.23 fold enrichment (6-mer frequency, TF over GST control) | 1.2 fold enrichment (6-mer frequency, TF over GST control) | 1.33 fold enrichment (6-mer frequency, TF over GST control) | 1.37 fold enrichment (6-mer frequency, TF over GST control) | 1.28 fold enrichment (6-mer frequency, TF over GST control) | 1.39 fold enrichment (6-mer frequency, TF over GST control) | 1.37 fold enrichment (6-mer frequency, TF over GST control)
TGGCTT | 1.27 fold enrichment (6-mer frequency, TF over GST control) | 1.21 fold enrichment (6-mer frequency, TF over GST control) | 1.33 fold enrichment (6-mer frequency, TF over GST control) | 1.31 fold enrichment (6-mer frequency, TF over GST control) | 1.28 fold enrichment (6-mer frequency, TF over GST control) | 1.26 fold enrichment (6-mer frequency, TF over GST control) | 1.24 fold enrichment (6-mer frequency, TF over GST control) | 1.26 fold enrichment (6-mer frequency, TF over GST control) | 1.23 fold enrichment (6-mer frequency, TF over GST control)
TACCTT | 1.36 fold enrichment (6-mer frequency, TF over GST control) | 1.33 fold enrichment (6-mer frequency, TF over GST control) | 1.36 fold enrichment (6-mer frequency, TF over GST control) | 1.42 fold enrichment (6-mer frequency, TF over GST control) | 1.3 fold enrichment (6-mer frequency, TF over GST control) | 1.47 fold enrichment (6-mer frequency, TF over GST control) | 1.33 fold enrichment (6-mer frequency, TF over GST control) | 1.42 fold enrichment (6-mer frequency, TF over GST control) | 1.23 fold enrichment (6-mer frequency, TF over GST control)

— article PMC7862700, “An all-to-all approach to the identification of sequence-specific readers for epigenetic DNA modifications on cytosine”
